# Hit rate of the full screen: of about 31,000 sequences, about 1,400 (4.5%) were called active. Shown is part of a subset that was picked to be rich in actives. A number with no mark means an inactive call.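 The calls were made as follows: active = median seed-adjusted z-score above 1 or below -1; inactive = the rest.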
# Assay: Novel Modifiers of Survival Motor Neuron (SMN) Protein: Gene Identification via Genome-wide siRNA Screen;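 also: luminescence tracks full-length SMN protein made from the SMN2 reporter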
# Conditions: HEK293T SMN2-luciferase reporter, siRNA knockdown, 72 h; actives lie on both sides
# Outline: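 HEK293T cells stably carrying an SMN2 promoter/splicing cassette–luciferase reporter were reverse-transfected with 1 pmol siRNA per well (druggable-genome library, 3 siRNAs per gene) and grown 72 h at 37 °C. Luminescence, normalized to negative-control siRNA and log10-transformed, was scored as MAD.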
row,Sequence,median seed-adjusted z-score
1,GGCUGUAUGAGCACCGUUATT against TGIF1,0.303
2,GAAUCUCUGUAGCCGAUGATT against CPA1,-0.187
3,CAGCUGCAAUUCUAGCUAATT against RETSAT,-1.7 (active)
4,GAAUGAUCGUGAUCCUCGUTT against AHCTF1,-0.501
5,CAGGUAUUGUGGAAAGUAUTT against ADH4,-0.0991
6,GACUUGAAGAUGCUAAUCATT against TIPIN,0
7,CCAACAUCGAGUCCCUCAATT against SLC29A3,-0.0626
8,GGAUUAUUCCUACCUAAUUTT against CDYL2,-0.379
9,CCUCCCAUCUUAUUAUCCATT against ZNF572,0.237
10,GGAACGAAGAGAACUAGAATT against OFD1,0
11,CCAUAUCGAAUAAUAAUGATT against SCRT1,-0.483
12,GAGAGAUUGUGAUUGGAGATT against BHMT,0
13,GUGUCUGGAUUUUCACUGATT against F11,-0.0319
14,GGAGGUCACUUGUGAAUCATT against GLS2,-0.793
15,GCUGAAAUCAAAAAGCGGATT against RAB1B,1.55 (active)
16,GCGGUUUACUAUAGACAAATT against IKBKAP,-0.0316
17,GGCACGUCCUGUUACACCATT against LMO4,-0.067
18,GAGGUUUUCCAGACGGUGATT against EHD3,0.569
19,GGGCUUUGAUAGGAAUGCATT against UBE2K,0.497
20,GCAUCCUGUUUGUAAAUGATT against DLG4,-0.498
21,CCUGUACGAUGAGAUAGAATT against CYFIP2,-0.322
22,CCGUAUAUCUGGUGGUUAUTT against PLOD2,-0.281
23,CAGUGUGGAUACUAAUAAATT against PMVK,0.269
24,GCAUGAUCGGGAGGGUUUATT against PPID,-0.206
25,AAAUGUAACCUUUUGCUUUTT against DAD1,-0.45
26,CACCGUGUUUGACAACUAUTT against RAC2,-0.596
27,CGAUGGACUAAGUAAUAUATT against KPNA4,0.457
28,GGACAGUCUUCUGUAUGCATT against RBM39,-1.82 (active)

row,Sequence,median seed-adjusted z-score
1,GCUCGAGUGGAAGAACUCATT against GLMN,0
2,CUGUAAGAUUAAAUCCCAATT against TMTC4,-1.16 (active)
3,CCUCAACUCUAAAUACUCATT against ZNF716,0
4,ACCGAGAGAUGGUAUAUGATT against SUPT4H1,-1.01 (active)
5,GGACGAUGCUGAUACGGUATT against NOP2,1.15 (active)
6,GAAUUAAAGAUUUGGUUGATT against EFCAB1,-0.719
7,ACUUAGCACUUUAUAUUUATT against DUSP2,0.576
8,CUUGUGUUCUGAGAAUACATT against KRT83,1.15 (active)
9,GCAAUAGGAUGGAUGAUCATT against GPSM2,-0.755
10,GAAAUUUGCGUGUGGAGUATT against TP53,0.214
11,GCUCUGUAAUAGUCGACUATT against TOPBP1,0.0888
12,GAUCAUCCCUUGUCUCUUUTT against CHRNA6,0.21
13,GCAAGGUUUAAUGAACAAATT against GTF2E1,1.76 (active)
14,GGAGUUCGCAAAAUCGUCATT against NRK,0.0687
15,CGAAGGAAAUGUACAGCAATT against SLC25A42,-1.02 (active)
16,GGCUGUAACGUGAACAUCATT against DAPK1,0.27
17,GCCGAUACCUUCACUCGAATT against TAP1,-0.506
18,GAAACGAUGAAAUAAGAUATT against PTGS1,0.0458
19,CAGGUACCGUCAUCACAUUTT against PCDHA7,0.552
20,CACUGAGAAUGCAUCCAAATT against CYP4B1,-0.663
21,GAUGGAAACAUUGAAUAUATT against GTPBP2,-0.166
22,GCCCUAGAAAGGUCACUGATT against AKR1CL1,0.488
23,GGAGUUCGAUGAGACAACATT against FABP3,-0.0786
24,GAAGAUUGCUCAGCGAUUATT against PRPF3,-0.289
25,CGAAUAUACCAGGACGAAATT against SATB1,0
26,CGGUCAAUGUUCUAAAGAUTT against CACNG5,-0.41
27,CCAUGUCUUUCUAUCGCAATT against PLD2,-0.743
